Source: PubChem (Broad Institute)
The entries come from a sample that favours hits as a whole.
Rtt109 HAT inh: C. albicans Rtt109 histone acetyltransferase inhibition; purified Rtt109/Vps75, ThioGlo CoA-SH fluorescence, 4 h; actives 0.16% (n = 330,000); Q5AAJ8; AID 540336; inhibition, % at 34.9 µM;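 active means inhibition of at least 50% in every replicate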
Target sequence (Q5AAJ8 whole entry, looked up): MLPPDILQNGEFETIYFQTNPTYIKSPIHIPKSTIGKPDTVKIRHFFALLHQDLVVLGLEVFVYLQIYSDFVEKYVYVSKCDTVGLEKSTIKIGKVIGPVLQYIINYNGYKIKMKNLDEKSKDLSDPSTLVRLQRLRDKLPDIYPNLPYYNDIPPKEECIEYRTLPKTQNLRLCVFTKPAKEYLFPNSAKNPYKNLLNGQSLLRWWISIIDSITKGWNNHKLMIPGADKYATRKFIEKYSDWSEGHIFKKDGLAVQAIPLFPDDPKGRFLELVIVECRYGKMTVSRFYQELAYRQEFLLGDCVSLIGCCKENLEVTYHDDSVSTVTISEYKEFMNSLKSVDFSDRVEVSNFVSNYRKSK
Glyco luc inh: blocks N-linked glycosylation in D54 reporter cells; actives 0.23% (n = 360,000); reporter increase, % at 12.5 µM; D54 ERlucT glycosylation luciferase reporter, 24 h; percent of 100 nM tunicamycin response;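 active means mean luciferase reporter signal, scaled so untreated is 0 and the glycosylation-blocking control 100, at or above a set limit in every replicate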;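 further: luciferase carries N-glycosylation sites so blocking glycosylation raises the light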
PglD inh: PglD (C. jejuni) enzyme inhibition | purified PglD enzyme, DTNB colorimetric CoA detection | inhibition, % at 12.5 µM | actives 0.098% (n = 360,000) | AID 602405; in the data active means inhibition above about 16%, passing the limit was not always enough
DENV2 CPE: DENV2-induced cell death inhibition; actives 1.7% (n = 350,000); CPE inhibition, % at 9.99 µM; AID 651640; DENV2-infected cells, cytopathic effect rescue, plate reader; in the data active means CPE inhibition above about 20%, passing the limit was not always enough; tested in BHK-21 cells
Hits are given with their value; . = inactive; ? = inconclusive; / = no result shown.

SMILES | Rtt109 HAT inh | Glyco luc inh | PglD inh | DENV2 CPE
CC=Cc1ccc2n(c1=O)C[C@H]1[C@H](CO)[C@@H](C(=O)NC3CCC3)[C@@H]2N1Cc1cccnc1 (mixture of isomers) | / | / | . | .
O=C(C[C@@H]1CC[C@@H]2[C@H](COC[C@@H](O)CN2C(=O)Nc2cccc(F)c2)O1)NCc1ccccc1F | / | / | . | ?
CCN(C(=O)N(CC)c1ccccc1)c1ccccc1 | . | . | . | 20
O=C(CNc1cccc2ccccc12)N/N=C/c1ccc[nH]1 | . | . | / | .
CCO[C@@H]1OC(C(=O)N2CCCCCCC2)=C[C@H](c2cn(C(C)=O)c3ccccc23)[C@H]1CCCO | . | . | . | /
COc1ccc(-c2nc(-c3cccs3)no2)cc1 | 52 | . | / | .
Cc1ccc2nsnc2c1NC(=O)Cc1ccc(Cl)cc1 | . | . | . | .
COC(=O)c1ccc(COc2ccccc2/C=C(\C#N)C(=O)Nc2c(C)cccc2C)cc1 | . | 37 | / | .
Cc1ccc(S(=O)(=O)Nc2ccc3c(c2)C(=O)N([C@H](C)CO)C[C@H](C)[C@@H](CN(C)S(C)(=O)=O)OCCCC[C@H](C)O3)cc1 | / | / | . | 57
C[C@@H]1CN([C@@H](C)CO)C(=O)c2cc(NC(=O)NC3CCCCC3)ccc2O[C@@H](C)CCCCO[C@@H]1CN(C)C(=O)c1ccccc1 | / | / | . | .
Cc1cc(C)nc(N/N=C/C2=C(O)CC(c3ccccc3)CC2=O)n1 (stereo not drawn) | / | / | / | 32
CCCOc1ccc(C(=O)NC(=S)N2CCN(c3cc4c(cc3F)c(=O)c(C(=O)O)cn4CC)CC2)cc1 | . | . | . | 53
COc1cccc(-c2ccc3c(c2)[C@H]2[C@H](CCN2S(=O)(=O)c2ccccc2C)[C@H](CO)N3)c1 | / | / | . | 38.6
CC(C)C#Cc1ccc2c(c1)O[C@H](CN(C)C(=O)c1ccccn1)[C@@H](C)CN([C@@H](C)CO)S2(=O)=O | / | / | . | .
CCCCNC(=S)NNC(=O)c1ccc2c(c1)OCO2 | . | . | / | 142
CC(C)C(=O)Nc1ccc2c(c1)C(=O)N(C)[C@H]1CC[C@H](CC(=O)NCCCN(C)C)O[C@H]1CO2 | / | / | . | .
CNC(=O)C[C@@H]1CC[C@@H]2[C@H](COC[C@@H](O)CN2Cc2ccncc2)O1 | / | / | . | 25
CCCNC(=O)N1CC2(C1)CN(Cc1ccccn1)[C@@H](CO)c1c2c2ccc(OC)cc2n1C | / | / | / | .
COc1ccccc1-c1cc(NC=O)c2ncc(-c3cccc(C(C)=O)c3)n2c1 | / | ? | . | .
Cc1noc(C)c1NC(=O)Nc1ccc2c(c1)C(=O)N([C@@H](C)CO)C[C@H](C)[C@@H](CN(C)Cc1ccc3c(c1)OCO3)OCCCC[C@@H](C)O2 | / | / | . | .
O=S(=O)(Cc1ccccc1)N1CCCCN2[C@H](CO)[C@@H](c3ccc(-c4ccc(F)cc4)cc3)[C@H]2C1 | / | / | . | 41
O=C(c1ccncc1)N1CC2(C1)[C@@H](c1ccccc1)[C@@H](CO)N2CC1CCOCC1 | / | / | / | .
O=C(C1CCCCC1)N1CC2(C1)[C@H](c1ccccc1)[C@H](CO)N2Cc1cncnc1 | / | / | / | 40
CCC(=O)N1CCC2(CC1)CN(S(=O)(=O)c1ccccc1)[C@@H](CO)c1[nH]c3cc(OC)ccc3c12 | / | / | / | 28
COc1ccc(NC(=O)N(C)C[C@@H]2OCCCC[C@H](C)Oc3ccc(NC(=O)Cc4ccccc4)cc3C(=O)N([C@H](C)CO)C[C@@H]2C)cc1 | / | / | . | .
SMILES | Rtt109 HAT inh | Glyco luc inh | PglD inh | DENV2 CPE
COc1ccc(S(=O)(=O)Nc2ccc3c(c2)C(=O)N([C@@H](C)CO)C[C@@H](C)[C@H](CN(C)C(=O)Cc2ccccc2)OCCCC[C@H](C)O3)cc1 | / | / | . | 24.3
CC(C)(C)[C@@H]1C=C(C(=O)N2CCOCC2)O[C@H](OCc2ccc(CO)cc2)C1 | . | . | . | .
CCc1cnc(N2[C@@H](C#N)[C@@H](c3ccccc3C3=CCCC3)[C@@H]2CO)s1 | / | / | / | 20
O=C(Nc1ccncc1)Nc1ccc(Cl)cc1Cl | . | . | . | 71.4
Cc1noc(C)c1NC(=O)Nc1cccc2c1O[C@H](CN(C)Cc1ccc(Oc3ccccc3)cc1)[C@H](C)CN([C@H](C)CO)C2=O | / | / | . | .
CN(C)C(=O)N1CCN(C(=O)[C@H]2O[C@@H](n3ccc(N)nc3=O)[C@H](O)[C@@H]2O)CC1 | / | / | / | 70.2
CCc1ccccc1OCC(=O)NNCC(=O)Nc1cccc(C#N)c1 | . | . | . | 41
CC(=O)N1[C@H](CO)[C@H](c2ccccc2)[C@@H]1CNC(=O)CN1CCOCC1 | / | / | . | .
